Source: PubChem BioAssay (several laboratories)
Rows were chosen to be rich in hits. Some 4.2% of all compounds tested hit in one or more screens of this group.
NALP3 yeast inh = NALP3 inhibition in yeast. Yeast reconstituted NLRP3/ASC/caspase-1, beta-gal luminescence, 24 h. inhibition, % at 10 µM. hit rate 0.39% among 330,000. AID 2825;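 active = inhibition of 50% or more; inactive = inhibition below 50%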;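 note: plate controls were induced DMSO wells for no effect and uninduced yeast grown without galactose for full effect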
tim23-1 inh = inhibits growth of tim23-1 mutant yeast. S. cerevisiae tim23-1 growth, BacTiter-Glo luminescence, 24 h. inhibition, % at 20 µM. hit rate 1.3% among 330,000. AID 463212;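 active = growth inhibition of the mutant yeast at or above 50%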;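 note: temperature-sensitive mutant grown at 25 °C; plate controls were DMSO-treated mutant yeast for no effect and medium wells lacking yeast for full effect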
NALP1 yeast inh = NALP1 inhibition. AID 2071. inhibition, % at 10 µM. hit rate 0.61% among 280,000. S. cerevisiae NALP1/ASC/caspase-1 growth, X-gal OD620, 72 h; in the data active = inhibition mostly above about 24%, no sharp cut-off; inactive = mostly below about 32%
PfHsp90 yeast 2 = growth inhibition of yeast expressing Plasmodium Hsp90; S. cerevisiae expressing PfHsp90, BacTiter-Glo ATP, 48 h; yeast lacking PDR1 and PDR3 efflux regulators; inhibition, % at 9.4 µM; hit rate 0.32% among 310,000; AID 504621;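 active = every replicate shows inhibition above about 80%, whatever the replicate mean, limit read from the data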;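 note: 0% = DMSO neutral controls and 100% = 20 µM radicicol positive controls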
TIM10 inh = TIM10 yeast growth inhibition. S. cerevisiae TIM10 strain growth, BacTiter-Glo luminescence, 24 h. inhibition, % at 10 µM. hit rate 1.4% among 330,000;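 active = inhibition of 40% or more at the single tested concentration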;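 note: wild-type TIM10 isogenic control strain grown at permissive 25 °C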
tim10-1 inh = inhibits growth of tim10-1 mutant yeast | S. cerevisiae tim10-1 ts strain growth, BacTiter-Glo, 24 h | inhibition, % at 20 µM | hit rate 2.2% among 330,000;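 active = inhibition of at least 40%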;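 note: mutant grown at 25 °C; 0% = DMSO wells with yeast and 100% = wells holding no yeast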
The depositor's hits bear a star; · = no result shown.

SMILES	NALP3 yeast inh	tim23-1 inh	NALP1 yeast inh	PfHsp90 yeast 2	TIM10 inh	tim10-1 inh
CCO[C@H]1OC(C(=O)NCc2ccccc2)=C[C@@H](C2CC2)[C@@H]1CCCO	11	9	-20	-10	8	7
O=C(CSCc1ccc(F)cc1)NCc1ccc(F)cc1	6	4	28*	-17	5	9
CN(C)c1ccc(N2C(=O)CC(Sc3ccccc3C(=O)O)C2=O)cc1 (stereo not given)	0	7	52*	-6	17	21
Cn1c(CNc2ccc(Cl)cc2)nnc1SCc1ccccc1	8	-291	7	121*	-43	-101
O=C(O)c1ccc(NC(=O)c2cccc(NC(=O)c3cccs3)c2)cc1	14	1	36*	-9	13	4
COc1cc2nc(NCC3CCCO3)n3nc(-c4cccnc4)nc3c2cc1OC (stereo not given)	4	27	37*	·	16	29
O=C(CCC(=O)c1ccccc1)Nc1ccccc1OC(F)F	26	-7	14	-19	-9	-2
CC1CN(C(=S)Nc2cccc(Cl)c2Cl)CC(C)O1 (stereo not given)	12	5	8	-4	13	8
Cc1nn(-c2ccccc2)c(Cl)c1/C=N/O	30	16	35	6	8	16
Cc1cc(C(=O)NNC(=O)Cc2ccc(Cl)cc2)c(C)o1	16	-13	·	-8	-13	-39
CC(C)(C)C(=O)/C(C#N)=C/c1cccs1	19	18	·	2	-24	-10
Fc1cccc(Cl)c1Cc1noc(/C=C/c2ccccc2)n1	20	8	28*	-37	9	-2
Cc1cccc(C)c1NC(=O)CN(C)C(=O)Cn1c(=O)cnc2ccccc21	4	-11	30*	-15	-1	-10
CC(=O)/C(N=Nc1ccc(C(=O)O)cc1)=C(\C)O	22	18	43*	-14	13	9
Cc1ccc(/C=C/c2ccc(=O)n(Cc3ccccc3Cl)n2)cc1	30	-3	37*	·	-9	12
O=C(CN1CCN(c2ncc(C(F)(F)F)cc2Cl)CC1)NCCNc1ncc(C(F)(F)F)cc1Cl	6	13	7	100*	-100	19
CCC(C)n1ncn(-c2ccc(N3CCN(c4ccc(OCC5COC(Cn6cncn6)(c6ccc(Cl)cc6Cl)O5)cc4)CC3)cc2)c1=O (stereo not given)	28	-174	7	92*	-92	-80
CNC(=O)Nc1cccc2cccnc12	-5	8	44*	-17	-7	-12
C1=C(c2ccco2)N2CCN=C2S1	8	7	-8	3	-11	19
O=C(Nc1ccc(Cl)cc1)OC(CN1CCCCC1)C(F)(F)F (stereo not given)	31	15	25*	13	2	6
Cc1ccc(O)c(-c2cc(-c3cccc(Br)c3)n[nH]2)c1	5	5	16	105*	33	-62
O=C1OC(c2ccccc2)(c2cc(Br)c(O)c(Br)c2)c2ccccc21 (stereo not given)	·	·	·	115*	·	·
CCC(C)NS(=O)(=O)c1ccc(OCC(=O)Nc2ccc3c(c2)OCO3)cc1 (stereo not given)	-18	1	41*	8	7	1
Cc1[nH]nc(N=CC2=C(O)CC(c3ccco3)CC2=O)c1-c1ccc(Cl)cc1 (stereo not given)	3	27	20	3	21	25
Cc1ccc(S(=O)(=O)N(C(=O)c2ccncc2)c2ccc(OC(=O)c3ccncc3)cc2)cc1	12	23	17	95*	-43	-25
SMILES	NALP3 yeast inh	tim23-1 inh	NALP1 yeast inh	PfHsp90 yeast 2	TIM10 inh	tim10-1 inh
CCCCCCCCCCCCCCCC(O)C[N+](C)(C)CCO (stereo not given)	·	·	·	111*	·	·
Fc1ccc(C2CC(c3ccccc3)Nc3ncnn32)cc1 (stereo not given)	-1	10	35*	-11	12	4
CCC(C)(C)C1CCC2(CC1)NC(=O)N(CC(=O)N(C)Cc1ccc3c(c1)OCCO3)C2=O (stereo not given)	6	20	·	-5	9	12
CC(/C=N/Nc1ccc2nncn2n1)=C\c1ccccc1	18	28	·	1	-7	-83
CC(Oc1ccc(Cl)cc1Cl)C(=O)Nc1ccc(N2CCN(C)CC2)cc1 (stereo not given)	23	18	16	·	9	12
O=C(Oc1cc(-c2ccccc2)no1)c1cccc(C(F)(F)F)c1	9	7	43*	12	-5	8
CCOc1ccc(S(=O)(=O)Nc2ccc(C(=O)NCc3ccncc3)cc2)cc1	2	-6	·	-4	3	-19
COc1ccc(-c2cc(-c3ccccc3)c(C#N)c(=S)[nH]2)cc1	2	41	-6	-45	33	16
COc1cc(NC(=O)Cc2ccc(S(=O)(=O)N3CCOCC3)s2)c(OC)cc1Cl	-10	24	·	16	13	30
O=C1N=C(N2CCN(c3ccccc3)CC2)SC1Cc1ccccc1 (stereo not given)	35	27	40*	2	-26	8
CC(C)c1nc(CNC(=O)C2CCC(=O)N(CCc3cccc(F)c3)C2)cs1 (stereo not given)	8	-13	-4	14	7	-2
FC(F)(F)COc1ccc(-c2nnc(SCc3ccccc3)o2)cn1	13	-1	17	5	-3	-2
Cn1c(SCC(=O)NC2CC2)nnc1-c1ccccc1	22	-10	5	12	6	-10
COc1ccc(C(=O)NCC(=O)OCC(=O)c2ccc3c(c2)OCCO3)cc1	10	2	36*	2	-3	-7
Cc1ccc(-c2nnc(NC(=O)c3ccc([N+](=O)[O-])o3)o2)c(C)c1	10	7	·	-54	-19	9
CCOC(=O)C1C(=O)C(C(C)=O)C(=O)CC1CC(C)SCC (stereo not given)	10	0	44*	10	-32	-28
O=C(CNc1ccccc1)Nc1ccc(F)cc1	25	14	28*	17	3	2
C=CCn1c(O)c(C2=c3ccccc3=NC2=O)c2ccccc21	30	-2	-7	110*	12	-146
COc1cc2[nH]c3ccccc3c2cc1C	28	14	22*	18	6	27
Cc1ccccc1OCC(=O)N(Cc1nc(-c2ccccc2)no1)C(C)C	-4	26	5	9	16	-21
Cc1ccc(OCCC(=O)N2CCN(c3ccc(O)cc3)CC2)cc1	24	21	38*	-9	13	-36
O=C(Nc1nnc(SCc2ccc(F)cc2)s1)c1ccccn1	41	10	-14	101*	0	20
COC(=O)n1c(=O)oc2cc(S(=O)(=O)N3CCOCC3)ccc21	-8	16	-5	·	-3	-1
COc1ccc(Cc2noc(CN(C)CCN3CCc4ccccc4C3)n2)cc1OC	-8	-1	29*	1	2	11
